The campaign covered roughly 330,000 compounds. About 1,900 (0.58%) were called active. Another 4% or so got no clear call; they are omitted. Cut-off read from the data, not from the text of the source: inconclusive = inhibition above about 70% without an active follow-up result; inactive = below that. Not all results are given here. Potency and affinity values are given separately.
Assay: M. tuberculosis growth inhibition, HTS (AID 449762);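 note: bacterial growth assessed after seven days of incubation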
Settings: M. tuberculosis H37Rv growth inhibition, 7H9 media; at 25 µM; hits give high values
With O=C(/C=C/c1ccccc1)N1c2ccccc2Sc2ccc(C(F)(F)F)cc21 the inhibition was 25.3% (inactive).
With COc1cccc(-n2c(CN3CCN(c4ccccn4)CC3)nc3ccc([N+](=O)[O-])cc3c2=O)c1 the inhibition was -0.01% (inactive).
For COc1ccc(NC(=O)CSc2nc3c(c(=O)n2-c2ccc(C)cc2)SCC3)c(OC)c1, the inhibition was -1.52% (inactive).
With Cc1ccccc1C(=O)NCCCNC(=O)c1cnccn1 the inhibition was 4.01% (inactive).
With COc1ccc(CCNC(=O)CNS(=O)(=O)c2cccs2)cc1OC the inhibition was -11.3% (inactive).
For CCOc1ccc(S(=O)(=O)NC(Cc2cnc[nH]2)C(=O)O)cc1 (stereo not drawn), the inhibition was -6.37% (inactive).
With CC(=O)Nc1cccc(OCC(=O)Nc2ccc(F)cc2)c1 the inhibition was -11.2% (inactive).
In the case of C=CC(=O)Nc1cccc(Oc2ncnc3[nH]cc(-c4cnc5ccccc5c4)c23)c1, the inhibition was 1.76% (inactive).
In the case of Cc1ccc(NC(=O)COC(=O)Cn2cnc3ccccc32)c(C)c1, the inhibition was 5.43% (inactive).
For O=[N+]([O-])/C=C/c1cn(Cc2ccc(Cl)cc2)c2ccccc12, the inhibition was 3.28% (inactive).
With Cc1cccc(Cn2cc(/C=C/[N+](=O)[O-])c3ccccc32)c1 the inhibition was -0.16% (inactive).
With COc1cc(CN(CC2CCCO2)C(=O)c2cccs2)cc(OC)c1OC (stereo not drawn) the inhibition was 1.89% (inactive).
With CCOc1ccc(N2CC(C(=O)Nc3ccccn3)CC2=O)cc1 (stereo not drawn) the inhibition was 12.2% (inactive).
In the case of COc1ccc(COC(=O)C2CC(=O)N(Cc3ccc(C)cc3)C2)cc1 (stereo not drawn), the inhibition was 16.4% (inactive).
For CC(C)Oc1ccc(N2CC(C(=O)Nc3ccccn3)CC2=O)cc1 (stereo not drawn), the inhibition was 10.3% (inactive).
With NC(=O)C1CC(=O)N(c2ccc(OCc3ccccc3Cl)cc2)C1 (stereo not drawn) the inhibition was 7.94% (inactive).
With O=C(OCc1ccccc1Cl)C1CC(=O)N(Cc2ccco2)C1 (stereo not drawn) the inhibition was 5.47% (inactive).
With O=C(O)C1CC(=O)N(c2ccc(OCc3ccccc3Cl)cc2)C1 (stereo not drawn) the inhibition was 35.8% (inactive).
For O=C(COC(=O)c1ccc(Cl)nc1)NNC(=O)c1ccc(Cl)cc1, the inhibition was 5.61% (inactive).
With O=C(NCCC1=CCCCC1)c1cc(S(=O)(=O)N2CCOCC2)c(Cl)cc1Cl the inhibition was 2.93% (inactive).
For CCc1ccccc1N(CC(=O)NCC1CCCO1)C(=O)CCC(=O)Nc1cc(C)on1 (stereo not drawn), the inhibition was -3.22% (inactive).
With COc1ccc(OC)c(S(=O)(=O)N2CCC(C(=O)Nc3cc(C)ccc3C)CC2)c1 the inhibition was -10.6% (inactive).
In the case of Cc1ccccc1C1C(C#N)=C2N=C(N)c3ccccc3N2C2=C1C(=O)CCC2 (stereo not drawn), the inhibition was 6.31% (inactive).
For CCOC(=O)/C(=N\Nc1ccccc1)c1csc(Nc2ccc(C)cc2)n1, the inhibition was 7.86% (inactive).
With CCOC(=O)/C(=N\Nc1ccc(C(C)=O)cc1)c1csc(Nc2ccccc2)n1 the inhibition was -1.99% (inactive).
In the case of Cc1ccc(NC(=O)CN(C)C(=O)c2ccc3[nH]c4c(c3c2)CC(C)CC4)cc1 (stereo not drawn), the inhibition was -5.07% (inactive).
For O=C(c1ccccc1)c1ccc(COC(=O)c2cnccn2)cc1, the inhibition was 18% (inactive).
With O=C(OCc1ccc(Cl)cc1)c1cnccn1 the inhibition was 31.1% (inactive).
For COC(=O)CN(c1cccc(OC)c1)S(C)(=O)=O, the inhibition was 1.45% (inactive).
For CN(C)C(CNc1ncnc2sccc12)c1cccs1 (stereo not drawn), the inhibition was -3.95% (inactive).
With CCOC(=O)c1sc2ncnc(NCc3ccco3)c2c1C the inhibition was 0.46% (inactive).
With NC(=O)c1ccsc1NC(=O)COC(=O)Cc1c[nH]c2ccccc12 the inhibition was 2.86% (inactive).
With COc1ccc(/C=C2/SC(=O)N(CCNC(=O)CC(NC(C)=O)c3ccccc3)C2=O)cc1 (stereo not drawn) the inhibition was -1.58% (inactive).
With Cc1ccc(CC(=O)Nc2ccc(Cl)cn2)cc1 the inhibition was 3.62% (inactive).
In the case of Cc1ccc(NC(=O)Cc2ccc(Cl)cc2)nc1, the inhibition was 11.2% (inactive).
In the case of O=C(c1ccc(Cl)cc1)N1N=CCC1(O)c1ccc(Cl)cc1 (stereo not drawn), the inhibition was 2.13% (inactive).
With C[C@H](NC(=O)c1[nH]cnc1C(=O)Nc1ccon1)c1ccccc1 the inhibition was -0.305% (inactive).
In the case of O=C(OCC(=O)N1CCN(C(=O)c2ccco2)CC1)c1cc(-c2ccc(Cl)c(Cl)c2Cl)nc2ccccc12, the inhibition was 4.98% (inactive).
For O=C(OCC(=O)N1CCN(C(=O)c2ccco2)CC1)c1cc(-c2ccco2)nc2ccccc12, the inhibition was 6.06% (inactive).
For COc1ccc(CN(C)C(=O)C(Cc2ccccc2)NC(=O)c2ccccc2)c(OC)c1 (stereo not drawn), the inhibition was 0.87% (inactive).
For COc1cc(CN2CCC(n3nccc3NC(=O)CCCc3ccccc3)CC2)ccc1F, the inhibition was -1.97% (inactive).
For CC1CCC/C(=N\NC(=O)Nc2ccccc2)C1 (stereo not drawn), the inhibition was -3.97% (inactive).
With CCC(C)(C)C1CCC(=NNC(=S)Nc2ccccc2)CC1 (stereo not drawn) the inhibition was 6.86% (inactive).
With CCN(CC(=O)NCc1ccc(Cl)cc1)C(=O)c1ccc(S(=O)(=O)N(C)C)cc1 the inhibition was -8.9% (inactive).
With N=C1N(/N=C/c2ccccc2)C(=Nc2ccccc2)C(=S)N1c1ccccc1 the inhibition was -15.3% (inactive).
For Cc1ccc(N=C2C(=S)N(c3ccc(C)cc3)C(=N)N2/N=C/c2ccc(Cl)cc2)cc1, the inhibition was -4.74% (inactive).
In the case of CNC(=O)CSCc1cnn(-c2ccccc2)c1-n1cccc1, the inhibition was -0.17% (inactive).
In the case of Nc1ccc(S(=O)(=O)N2CCCC2C(=O)O)cc1 (stereo not drawn), the inhibition was -7.07% (inactive).
For Nc1nonc1C(=O)NCCNCc1ccccc1OCc1ccccc1F, the inhibition was 2.36% (inactive).
In the case of Nc1nonc1C(=O)NCCNCc1cc(Br)ccc1OCc1ccccc1F, the inhibition was 14.5% (inactive).
With COc1ccc(N(CC(=O)NC2CC3CCC2C3)S(=O)(=O)c2ccc(C)c([N+](=O)[O-])c2)cc1 (stereo not drawn) the inhibition was 2.1% (inactive).
With O=C(COc1ccc(-n2ccnc2)cc1)Nc1cccc(Cl)c1 the inhibition was -3.44% (inactive).
For COc1cc(NC(=O)COc2ccc(-n3ccnc3)cc2)cc(OC)c1, the inhibition was 38.6% (inactive).
In the case of Cc1ccc(C(=O)N2CCN(c3ccc([N+](=O)[O-])c(NCc4cccnc4)c3)CC2)cc1, the inhibition was 0.99% (inactive).
For COc1cc(/C=c2\s/c(=C\C(=O)C(C)(C)C)[nH]c2=O)cc(OC)c1OC, the inhibition was 69% (inactive).
For CC(C)(C)C(=O)/C=c1\[nH]c(=O)/c(=C\c2ccccc2F)s1, the inhibition was 48.4% (inactive).
For O=C(Nc1c(C(=O)NCc2ccco2)cnn1-c1ccccc1)c1ccc(F)cc1, the inhibition was 3.13% (inactive).
For COc1ccc(C(=O)Nc2nnc(S(=O)(=O)Cc3ccccc3)s2)cc1, the inhibition was 8.58% (inactive).
In the case of O=C(N/N=C/c1ccccc1)C(=O)N/N=C/c1ccccc1, the inhibition was 2.46% (inactive).
In the case of O=C(CC1CCCC1)N1CCN(S(=O)(=O)c2ccc(F)cc2)CC1, the inhibition was -4.71% (inactive).
With COC(=O)c1ccccc1NC(=O)COC(=O)CSc1nnc(N)s1 the inhibition was 0.97% (inactive).
In the case of CC(C)(C)OC(=O)NCCCCCNC(=O)c1[nH]cnc1C(=O)Nc1ccon1, the inhibition was -5.82% (inactive).
With COc1ccc(NC(=O)NCc2cccnc2)cc1OC the inhibition was -5.2% (inactive).
For COC(=O)Cn1nc(-c2ccccc2)c2ccccc2c1=O, the inhibition was 65.5% (inactive).
With COC(=O)Cn1nc(-c2ccccc2)c2ccccc21 the inhibition was 31.4% (inactive).
With Cc1ccccc1C(=O)N1CCC(C(=O)N(CC(C)C)c2c(N)n(CC(C)C)c(=O)[nH]c2=O)CC1 the inhibition was -6.17% (inactive).
With COC(=O)[C@H](CCSC)NC(=O)NCc1cccs1 the inhibition was -7.69% (inactive).
For Cc1cccc(NC(=O)C2CCN(c3nccc(C)n3)CC2)c1, the inhibition was 3.71% (inactive).
In the case of Cc1cc(C)nc(N2CCC(C(=O)Nc3cccc(C(F)(F)F)c3)CC2)n1, the inhibition was -14.2% (inactive).
In the case of CCOC(=O)c1cn(CC)c2cc(Cl)c([N+](=O)[O-])cc2c1=O, the inhibition was 9.8% (inactive).
With CCCN1CCN(C2CCCCC2NS(=O)(=O)c2ccccc2)CC1 (stereo not drawn) the inhibition was -5.87% (inactive).
With OC(COC(c1ccc(F)cc1)c1ccc(F)cc1)CN1CCc2ccccc2C1 (stereo not drawn) the inhibition was 28.2% (inactive).
For OC(COC(c1ccccc1)c1ccccc1)CN1CCc2ccccc2C1 (stereo not drawn), the inhibition was 4.67% (inactive).
In the case of CCOc1ccc(Oc2nc(NCC(C)C)nc(N(C)C)n2)nn1, the inhibition was -2.04% (inactive).
With COC(=O)Cn1c(=O)oc2ccc(C)cc21 the inhibition was -1.52% (inactive).
In the case of COc1cc(NC(=O)CCc2c(C)nc3nc(C)nn3c2C)cc(OC)c1, the inhibition was 2.33% (inactive).
With COC(=O)c1sccc1NC(=O)CSc1cccc(Cl)c1Cl the inhibition was 11% (inactive).
For COC(=O)c1ncccc1SC, the inhibition was -6.32% (inactive).
With COc1ccc(-c2noc(C3CCCN(S(=O)(=O)c4ccc(C)c(Cl)c4)C3)n2)cc1OC (stereo not drawn) the inhibition was -3.19% (inactive).
For CCCC(C)NC(=O)COc1ccc(S(=O)(=O)c2ccc(OCC(=O)NC(C)CCC)cc2)cc1 (stereo not drawn), the inhibition was -8.03% (inactive).
For O=C(Nc1cccnc1)C1CCN(S(=O)(=O)c2ccc(Cl)cc2)CC1, the inhibition was 0.94% (inactive).
In the case of CSCCC(NC(=O)CCC(=O)OC1CC[C@H]2[C@@H]3CC[C@H]4CC(=O)CC[C@]4(C)[C@H]3CC[C@]12C)C(=O)O (stereo partly drawn), the inhibition was 2.77% (inactive).
For CCOC(=O)c1c(NC(=O)CSc2nnc(C)s2)sc2c1CCC(CC)C2 (stereo not drawn), the inhibition was -2.5% (inactive).
With COC(=O)C1=C(N)OC2=C(C(=O)CC(C)(C)C2)C1c1ccccc1OCC#N (stereo not drawn) the inhibition was 4.16% (inactive).
In the case of Cc1ccc(NC(=O)C2CCCN(c3ncccn3)C2)c(C)c1 (stereo not drawn), the inhibition was 7.16% (inactive).
In the case of CCCc1ccc2oc(C(=O)N(C)Cc3ccn[nH]3)c(C)c2c1, the inhibition was 4.45% (inactive).
In the case of CCCc1ccc2oc(C(=O)N(C)Cc3cnccn3)c(C)c2c1, the inhibition was -5.84% (inactive).
For Cc1cc(C)c(NC(=O)CSc2nnc(CN3CCOCC3)n2C)c(C)c1, the inhibition was -5.19% (inactive).
In the case of Cc1cccc(NC(=O)CSc2nnc(Cc3ccccc3)o2)c1, the inhibition was 9.03% (inactive).
For Cc1ccc(NC(=O)CSc2nnc(Cc3ccccc3)o2)cc1, the inhibition was -3.22% (inactive).
With O=C(COC(=O)CCC(=O)c1ccc(F)cc1)NC1CCCCC1 the inhibition was -5.44% (inactive).
In the case of CC12CCC(=O)N1C(C(=O)O)Cc1c2[nH]c2ccccc12 (stereo not drawn), the inhibition was 6.77% (inactive).
With CC1(C)NC(C(=O)O)Cc2c1[nH]c1ccccc21 (stereo not drawn) the inhibition was -1.33% (inactive).

From PubChem BioAssay AID449762 (Southern Research Specialized Biocontainment Screening …, 2010)
